# High-throughput results from PubChem.
# Only some compounds are listed: those with a hit (about 4.1% of all), similar ones and a draw of the others.
# hgDAF12 agonist – hgDAF-12 agonism, primary luciferase screen. HEK293 GAL4-hgDAF12 UAS-luciferase reporter, agonist luminescence; normalized to butyrate control. activation, % at 6.8 µM. hit rate 1.8% among 370,000. AID 687014;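 active means activation above a cutoff set at the mean of all screened compounds plus 3 SD, cut at about 10% in these data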;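 further: 0% = DMSO wells and 100% = sodium butyrate wells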
# ssDAF-12 act – activators of S. stercoralis DAF-12 nuclear receptor; AID 652126; HEK293 ssDAF-12/GRIP1 lit1-tk-luc reporter, luminescence; % of 3 µM dafachronic acid response; hit rate 1% among 370,000; activation, % at 6.8 µM;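 active means activation above the mean over all tested compounds plus 3 SD, cut at about 0.9% in these data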;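 further: 0% = DMSO-only wells and 100% = 3 µM delta7-dafachronic acid wells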
# DAX1 inh-1 – inhibits human nuclear receptor DAX1; P51843; AID 504766; hit rate 0.99% among 340,000; inhibition, % at 6.75 µM; HEK293 Gal4-DAX1 luciferase reporter, luminescence;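 active means inhibition above the mean over all tested compounds plus 3 SD, cut at about 4.2% in these data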;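 further: 0% = DAX1-transfected cells with DMSO and 100% = empty-vector control cells with DMSO; inhibition shows as a rise in luminescence from relieved DAX1 repression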
# DAX1 inh-2 – inhibitors of DAX1 repression of SF-1 activated StAR promoter. HEK293T StAR-luciferase reporter, SF-1/DAX-1 repression relief. inhibition, % at 6.8 µM. hit rate 1.1% among 370,000;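 active means inhibition above the mean over all tested compounds plus 3 SD, cut at about 3.6% in these data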;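 further: 0% = DAX-1 cells with DMSO and 100% = cells lacking DAX-1 with DMSO; higher inhibition means more luminescence from relief of DAX-1 repression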
# hcDAF-12 act – H. contortus DAF-12 activation, primary screen. HEK293 hcDAF-12 lit1-tk-luc reporter, luminescence; 0% DMSO, 100% Δ7-dafachronic acid. activation, % at 6.8 µM. AID 652067. hit rate 1.4% among 370,000;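 active means activation above the mean of all tested compounds plus 3 SD, cut at about 5.5% in these data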;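 further: 100% = response to 3 µM Δ7-dafachronic acid high control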
# DAX1 conf – confirmation of human DAX1 (NR0B1) inhibitors. shares compounds with DAX1 inh-2. HEK293T StAR-promoter luciferase reporter, SF-1/DAX-1 repression. inhibition, % at 6.8 µM. hit rate 87% among 2,400. AID 652134;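 active means inhibition above the average of every tested compound plus 3 SD, cut at about 3.8% in these data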;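 further: 0% = DAX-1 cells with DMSO and 100% = no DAX-1 control cells with DMSO; active compounds raise luminescence by relieving repression of the StAR reporter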
# Target sequence (P51843 whole entry, looked up): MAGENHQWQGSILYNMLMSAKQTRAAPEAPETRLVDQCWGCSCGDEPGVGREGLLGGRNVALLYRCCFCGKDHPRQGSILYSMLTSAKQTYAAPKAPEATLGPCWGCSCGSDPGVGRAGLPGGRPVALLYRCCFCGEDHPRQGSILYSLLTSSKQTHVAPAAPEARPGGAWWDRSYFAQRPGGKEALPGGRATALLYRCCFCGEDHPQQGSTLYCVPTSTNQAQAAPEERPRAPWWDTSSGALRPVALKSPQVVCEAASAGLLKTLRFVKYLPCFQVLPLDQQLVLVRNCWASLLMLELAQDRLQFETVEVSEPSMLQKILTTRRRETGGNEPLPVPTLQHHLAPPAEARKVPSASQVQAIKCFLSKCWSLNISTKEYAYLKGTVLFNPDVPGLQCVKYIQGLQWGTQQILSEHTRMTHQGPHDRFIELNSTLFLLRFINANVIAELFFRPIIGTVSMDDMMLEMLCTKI
# SF1 AF2mut Luc – counter-screen for DAX1 inhibitors: nonselective inhibitors with SF-1 AF2 mutant. shares compounds with DAX1 inh-2. HEK293 StAR-luciferase, luminescence. inhibition, % at 6.8 µM. hit rate 78% among 2,400;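 active means inhibition above the mean of all tested compounds plus 3 SD, cut at about 3% in these data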;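 further: 0% = DAX-1 transfected cells with DMSO and 100% = cells without DAX-1 with DMSO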
# Numbers without * were called inactive; nt = not tested or not shown.
SMILES,hgDAF12 agonist,ssDAF-12 act,DAX1 inh-1,DAX1 inh-2,hcDAF-12 act,DAX1 conf,SF1 AF2mut Luc
Cc1nn(-c2ccc(Cl)c(Cl)c2)c(=O)c2ccccc12,5,0,0,0,4,nt,nt
Cc1ccccc1Nc1nc(N)nc(CSc2ccc(F)cc2)n1,12*,1,7.5*,6.7*,5,11*,4.6*
O=C(Cn1cc([N+](=O)[O-])cn1)NCCc1nc2ccccc2[nH]1,4,-1,1,1,0,nt,nt
C=CCN=C1NC(c2ccccc2C(F)(F)F)C(C(=O)OC)=C(C)N1Cc1cccc(C(F)(F)F)c1 (stereo not drawn),0,-2,nt,0,0,nt,nt
Cn1cccc1/C=N/NC(=O)c1cccs1,11*,0,2,5.5*,1,5.7*,3.7*
O=C(NCC1(N2CCCCC2)CCCCC1)c1ccc(NS(=O)(=O)c2ccccc2)cc1,4,0,3,8.9*,1,9.0*,5.6*
O=C(Nc1cccc(O)c1)c1cccc(NC(=O)c2cccs2)c1,3,-1,1,0,0,nt,nt
CC(C)c1[nH]nc2c1C(c1ccc3c(c1)OCO3)NC2=O (stereo not drawn),-3,-1,nt,-1,-2,nt,nt
CC(=O)Cn1nnc(-c2ccc(C(F)(F)F)cc2)n1,2,-1,3,1,-1,nt,nt
CC(=O)Nc1ccc(NC(=O)Oc2ccccc2)cc1,3,0,-1,0,-1,nt,nt
COCC(=O)Nc1cc(C(=O)NCCc2ccccc2)ccc1Cl,8,-1,1,5.7*,5.8*,9.3*,3.3*
O=C(NCCCN1CCOCC1)c1ccccc1N1C(=O)[C@@H]2Cc3c([nH]c4ccccc34)C(c3ccc(F)cc3)N2C1=O (stereo partly drawn),2,-1,1,-1,1,nt,nt
CSc1ccccc1NC(=O)c1cc(-c2ccc3c(c2)OCO3)on1,4,0,1,0,1,nt,nt
CCN(CC(=O)NCc1cccs1)C(=O)c1ccc(S(=O)(=O)Nc2ccccc2)cc1,1,-1,-1,0,-1,nt,nt
Cc1ccc(-c2csc(/C(C#N)=C(\O)CCl)n2)cc1,12*,-2,0,5.1*,1,3,2
O=C(Nc1nnc(C2CC2)s1)c1cc2ccccc2o1,13*,0,2,6.1*,3,7.3*,4.8*
CC(C)(C)NC(=O)CSc1nnc(NC(=O)c2ccccc2Cl)s1,5,-1,4,1,0,nt,nt
C/C(=N\NC(=O)c1ccccc1O)c1cccs1,7,-1,-1,5.4*,2,5.9*,2
CN1C(=O)CCC(CCC(=O)O)(c2ccccc2O)C1=O (stereo not drawn),-1,-1,0,0,-1,nt,nt
CC(C)c1ccc(/C=C2\SC(=O)N(CC(=O)NCCCn3ccnc3)C2=O)cc1,11*,0,1,6.8*,3,6.2*,6.5*
O=C(CCCN1C(=O)S/C(=C\C=C\c2ccccc2)C1=O)Nc1ccc(C(=O)O)cc1,5,-1,1,1,0,nt,nt
COc1ccc(CN(C)C(=O)[C@H]2O[C@@H](n3ccc(=O)[nH]c3=O)[C@H](O)[C@@H]2O)cc1OC,-1,-1,nt,4.7*,0,0,0
COc1ccc(CNc2nc3nc(C)cc(C)n3n2)cc1,2,-1,1,2,0,nt,nt
O=C(Nc1ccccc1OC(F)F)c1ccc(F)cc1,0,-1,-1,1,-3,nt,nt
Cc1cc(NC(=O)c2cccc(Cl)c2)n[nH]1,8,-1,1,2,1,nt,nt
SMILES,hgDAF12 agonist,ssDAF-12 act,DAX1 inh-1,DAX1 inh-2,hcDAF-12 act,DAX1 conf,SF1 AF2mut Luc
Cc1cc(N)n2ncc(-c3cccc(Br)c3)c2n1,10,0,0,4.9*,4,7.0*,3.7*
CCC1(O)CC2CN(CCc3c([nH]c4ccccc34)C(C(=O)OC)(c3cc4c(cc3OC)N(C=O)C3C(O)(C(=O)OC)C(OC(C)=O)C5(CC)C=CCN6CCC43C65)C2)C1 (stereo not drawn),-7,0,2,5.2*,2,21*,-6
COC(=O)C1=C(C)N(C)C(=NCc2cc(OC)c(OC)c(OC)c2)NC1c1cccc(Cl)c1 (stereo not drawn),-2,-1,nt,0,-1,nt,nt
CC(C)(C)c1csc(NC(=O)C2COc3ccccc3O2)n1 (stereo not drawn),10,-1,1,5.0*,1,2,3
CC1CCN(C(=O)C2(NC(=O)Nc3cccc(F)c3)CCCCC2)CC1,-1,-1,0,0,-1,nt,nt
Cc1cc(C)cc(C(=O)Nc2ccc(N3CCCC3)cc2)c1,12*,0,1,4.5*,3,13*,5.8*
CCOc1cccc(/C=C/c2ccc3cccc(O)c3n2)c1OC,10,-1,1,0,3,nt,nt
Cc1ccc(-c2cc(C(=O)NN=Cc3c(O)ccc4ccccc34)[nH]n2)cc1C,-6,-2,nt,-4,-4,nt,nt
COc1ccc(-n2nc3ccc(N)cc3n2)cc1,1,-1,-2,1,-1,nt,nt
CN(C)[C@H]1CCN(c2cccc3c2S(=O)(=O)N(C2CC2)CCCO3)C1,-1,-1,nt,-1,-1,nt,nt
O=c1[nH]c(-c2cccnc2)nc2sc(-c3ccccc3)cc12,5,-2,3,1,-1,nt,nt
O=C(CNC(=O)c1cccs1)Nc1ncccc1O,0,-1,0,4.5*,2,3,2
CCCCc1ccc(NC(=O)c2cnccn2)cc1,12*,0,-1,8.9*,4,11*,7.5*
Cc1ccc(C(=O)NCCC(=O)N2CCOCC2)cc1,9,0,1,10*,4,6.3*,3.3*
CCCNc1ncccc1C(N)=O,-1,-1,0,0,-1,nt,nt
O=C(OCC(=O)N1CCN(c2ccccc2)CC1)c1ccccc1OC(F)F,0,-1,0,5.0*,-1,-2,-1
CC(=O)Nc1ccc(OCC(C)CN2CCC(C(O)(c3ccccc3)c3ccccc3)CC2)cc1 (stereo not drawn),-3,-2,nt,0,-1,nt,nt
O=C(NNC(=S)Nc1ccc(Cl)cc1)c1ccccc1,8,0,1,4.5*,5,7.1*,4.2*
